The values that follow come from PubChem BioAssay (EPA / NIEHS).

Active and inactive are the calls of the source. The calls were made as follows: active = hit-call score of the fitted dose curve at least 0.9, where 1 is the maximum; inactive = score below 0.9.

For test [1], the target named is Transcription factor E2F1 (Homo sapiens) (UniProt Q01094). In words: ATG_E2F_CIS: Attagene CIS-FACTORIAL HepG2 Assay for human E2F Transcription Factor 1 (AID 2282935). The settings on record: HepG2 Attagene cis-reporter, E2F reporter RNA transcripts; actives raise or lower the signal. Summed up: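 First, HepG2 cells were transfected with reporter transcription units. Next, they were dosed for 24 h. Then RNA was isolated, converted to cDNA, PCR-amplified, FAM-labeled, HpaI-digested and analyzed by capillary electrophoresis.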
Chain of Transcription factor E2F1 (Homo sapiens) (Q01094 whole entry, looked up): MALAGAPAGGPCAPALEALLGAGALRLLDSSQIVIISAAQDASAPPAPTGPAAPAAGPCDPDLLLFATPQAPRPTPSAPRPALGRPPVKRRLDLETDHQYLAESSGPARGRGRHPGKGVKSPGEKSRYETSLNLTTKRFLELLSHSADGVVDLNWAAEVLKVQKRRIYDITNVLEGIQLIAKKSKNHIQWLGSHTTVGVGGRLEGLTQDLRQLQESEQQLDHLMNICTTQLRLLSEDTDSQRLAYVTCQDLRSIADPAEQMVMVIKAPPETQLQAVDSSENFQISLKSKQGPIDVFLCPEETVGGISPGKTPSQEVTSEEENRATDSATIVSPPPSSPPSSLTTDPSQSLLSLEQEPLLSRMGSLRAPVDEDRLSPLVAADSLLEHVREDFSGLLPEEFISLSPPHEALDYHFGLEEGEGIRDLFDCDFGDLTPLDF

Test [2] in a line: ATG_E_Box_CIS: Attagene CIS-FACTORIAL HepG2 Assay for human Enhancer Box (E-box) (AID 2282936). The settings on record: HepG2 E-box cis-reporter transcription, actives raise or lower the signal. The essentials: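 Endogenous transcription factor activity was sensed in human HepG2 liver cells through transfected cis-promoter reporter units. After 24 h of dosing, total RNA was reverse-transcribed and reporter cDNA resolved by capillary electrophoresis.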

A short description of test [3]: ATG_M_61_CIS: Attagene CIS-FACTORIAL HepG2 Assay for M61 Transcription Factor (Internal Marker) (AID 2282937). The settings on record: HepG2 Attagene CIS-FACTORIAL M61 internal marker reporter; actives raise or lower the signal. Summed up:
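Readout is reporter mRNA by RT-PCR, fluorescent primer extension and capillary electrophoresis, with gain or loss fitted relative to DMSO. Transfected HepG2 cells carrying endogenous-TF-driven cis reporters were exposed to chemicals for 24 hours.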

A short description of test [4]: ATG_EGR_CIS: Attagene CIS-FACTORIAL HepG2 Assay for human Early Growth Response 1 (EGR1) (AID 2282938). The settings on record: HepG2 Attagene CIS-FACTORIAL EGR reporter mRNA; actives raise or lower the signal. Summed up: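 After 24 h compound exposure, RNA from reporter-transfected HepG2 cells was reverse-transcribed, PCR-amplified, fluorescently labelled and resolved by capillary electrophoresis. EGR1 reporter transcript changes, up or down, were fitted against DMSO, reflecting endogenous transcription-factor activity.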

Test [5] can be described thus: ATG_M_19_CIS: Attagene CIS-FACTORIAL HepG2 Assay for M19 Transcription Factor (Internal Marker) (AID 2282939). The settings on record: HepG2 Attagene CIS-FACTORIAL M19 internal marker reporter; actives raise or lower the signal. Summed up: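 Readout: fluorescent reporter-transcript fragments by capillary electrophoresis after RT-PCR. Human HepG2 liver cells carried transfected MRTU constructs reporting endogenous transcription-factor activity; exposure 24 h. Gain or loss of signal fitted relative to DMSO.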

A short description of test [6]: ATG_ERE_CIS: Attagene CIS-FACTORIAL HepG2 Assay for Estrogen Response Element (ERE) (AID 2282940). The settings on record: HepG2 ERE cis-reporter, Attagene RNA transcript; actives raise or lower the signal. The essentials:
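Readout: reporter mRNA induction by RT-PCR, FAM-labelled primer extension, HpaI digestion and capillary electrophoresis, 24 h after dosing transfected HepG2 cells. Endogenous transcription factors act on cis-element-regulated reporters. Gain or loss fitted against DMSO.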

Test [7] is described as follows: ATG_Ets_CIS: Attagene CIS-FACTORIAL HepG2 Assay for human Erythroblast Transformation Specific (ETS) (AID 2282941). The settings on record: HepG2 ETS cis-reporter transcription, actives raise or lower the signal. The essentials:
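Multiplexed reporter transcript profiling: HepG2, 24 h treatment, total RNA to cDNA, PCR, 6-FAM labelling, HpaI cut, capillary electrophoresis. Gain- or loss-of-signal fitted against DMSO.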

Test [8] has as its target Hepatocyte nuclear factor 3-beta (Homo sapiens) (UniProt Q9Y261). In words: ATG_FoxA2_CIS: Attagene CIS-FACTORIAL HepG2 Assay for human Forkhead box A2 (FOXA2) (AID 2282942). The settings on record: HepG2 cis-reporter transcription factor activity, 24 h; actives raise or lower the signal. The essentials: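 Endogenous transcription factor activity is captured via cis-element-driven reporter transcripts in transfected HepG2. Total RNA taken at 24 h post-dosing; labelled RT-PCR products resolved by capillary electrophoresis. Gain or loss fitted versus DMSO.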

Test [9] can be described thus: ATG_FoxO_CIS: Attagene CIS-FACTORIAL HepG2 Assay for human Forkhead box O (FoxO) (AID 2282943). The settings on record: HepG2 Attagene cis-reporter, FoxO element, mRNA; actives raise or lower the signal. Summed up: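 HepG2 cells transiently transfected with cis-promoter-driven multiple reporter transcription units; 24 h after chemical dosing, reporter mRNA quantified by RT-PCR, fluorescent primer extension, HpaI digestion and capillary electrophoresis. Bidirectional fitting versus DMSO baseline.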

Test [10] in a line: ATG_GATA_CIS: Attagene CIS-FACTORIAL HepG2 Assay for human GATA Binding Protein (AID 2282944). The settings on record: HepG2 GATA cis-element reporter, Attagene multiplex mRNA; actives raise or lower the signal. Summed up: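 Read-out: fluorescent reporter mRNA fragments resolved by capillary electrophoresis after RT-PCR. Human liver HepG2 cells carried transiently transfected cis-regulated reporter constructs; chemicals incubated 24 h; gain or loss of signal fitted relative to DMSO.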

Test [11] in a line: ATG_GLI_CIS: Attagene CIS-FACTORIAL HepG2 Assay for human Zinc Finger Protein GLI1 (AID 2282945). The settings on record: HepG2, Attagene cis-factorial reporter mRNA, GLI element; actives raise or lower the signal. Summed up: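 HepG2 cells transiently transfected with cis-promoter multiplexed reporter units report endogenous transcription factor activity. After 24 h chemical exposure, reporter mRNA was quantified by RT-PCR, 6-FAM labelling, HpaI digestion and capillary electrophoresis, with bidirectional fitting against DMSO.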

The nature of test [12]: ATG_ISRE_CIS: Attagene CIS-FACTORIAL HepG2 Assay for human Interferon Regulatory Factor 1 (IRF1) binding to an Interferon-Stimulated Response Element (ISRE) (AID 2282948). The settings on record: HepG2 ISRE cis-reporter (Attagene), mRNA transcription readout; actives raise or lower the signal. The essentials: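 Signal reflects induction or loss of ISRE-linked reporter mRNA in transiently transfected HepG2 cells after a 24 h treatment, detected by fluorescent RT-PCR fragments on capillary electrophoresis and normalised to DMSO.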

A short description of test [13]: ATG_M_32_CIS: Attagene CIS-FACTORIAL HepG2 Assay for M32 Transcription Factor (Internal Marker) (AID 2282949).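 Also: background control marker of the multiplexed CIS panel rather than a real target.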 The settings on record: HepG2 Attagene cis-factorial M32 reporter, mRNA; actives raise or lower the signal. Summed up:
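HepG2 transfectants (cis-regulated reporter transcription units) dosed 24 h. Reporter mRNA by RT-PCR plus CE, analysed as gain or loss relative to DMSO.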

Test [14] in a line: ATG_M_06_CIS: Attagene CIS-FACTORIAL HepG2 Assay for M06 Transcription Factor (Internal Marker) (AID 2282950). The settings on record: HepG2 Attagene CIS-FACTORIAL M06 internal marker reporter; actives raise or lower the signal. The essentials: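 Terse: HepG2, transient MRTU transfection (FuGene 6), 24 h dosing; total RNA, oligo(dT) RT, PCR, FAM label, HpaI cut, capillary electrophoresis; bidirectional fit vs DMSO baseline; background-control endpoint.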

For test [15], the target named is Hypoxia-inducible factor 1-alpha (Homo sapiens) (UniProt Q16665). In words: ATG_HIF1a_CIS: Attagene CIS-FACTORIAL HepG2 Assay for human Hypoxia Inducible Factor 1 (HIF1A) (AID 2282951). The settings on record: HepG2 Attagene cis-factorial HIF1a reporter transcription; actives raise or lower the signal. Summed up:
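Activity is fitted in both directions relative to DMSO. Reporter transcripts are read by RT-PCR, fluorescent primer extension and capillary electrophoresis after 24 h chemical treatment. The cells are HepG2 carrying transiently transfected cis-element-driven reporter units responding to endogenous factors.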

Test [16] concerns the target Hepatocyte nuclear factor 6 (Homo sapiens) (UniProt Q9UBC0). The experiment in a line: ATG_HNF6_CIS: Attagene CIS-FACTORIAL HepG2 Assay for human Hepatocyte Nuclear Factor 6 (HNF6) (AID 2282952). The settings on record: HepG2 Attagene cis-factorial HNF6 reporter transcription; actives raise or lower the signal. The essentials:
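Activity values derive from bidirectional fitting against DMSO of reporter mRNA levels, measured by capillary electrophoresis of labelled RT-PCR products from HepG2 cells exposed 24 h.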

The target in test [17] is Heat shock factor protein 1 (Homo sapiens) (UniProt Q00613). The experiment in a line: ATG_HSE_CIS: Attagene CIS-FACTORIAL HepG2 Assay for human Heat Shock Transcription Factor 1 (HSE) (AID 2282953). The settings on record: HepG2 HSE cis-reporter, Attagene RNA transcription; actives raise or lower the signal. Summed up:
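Read-out: fluorescence of reporter-specific RT-PCR fragments separated by capillary electrophoresis. HepG2 carrying transfected cis-element reporter units; 24 h dosing; activity fitted in both directions relative to DMSO baseline.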

Test [18] in a line: ATG_MRE_CIS: Attagene CIS-FACTORIAL HepG2 Assay for human Metal Responsive Element (MRE) (AID 2282954). The settings on record: HepG2 MRE cis-reporter transcription, Attagene multiplex; actives raise or lower the signal. Summed up:
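Cells were transfected with cis-promoter reporter transcription units, then dosed for 24 h. RNA was reverse-transcribed, amplified, fluorescently labelled and resolved by capillary electrophoresis, and activity was fitted in both directions relative to DMSO.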

In test [19] the target is Bile acid receptor (Homo sapiens) (UniProt Q96RI1). In words: ATG_IR1_CIS: Attagene CIS-FACTORIAL HepG2 Assay for human Nuclear Receptor Subfamily 1 Group H Member 4 (NR1H4), IR1 submotif (AID 2282946). The settings on record: IR1 reporter transcription, actives raise or lower the signal. Summed up:
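Readout: reporter transcript levels by RT-PCR with fluorescent capillary electrophoresis, from HepG2 cells transiently transfected with multiplexed cis-regulated reporters and dosed 24 h. Gain- or loss-of-signal fitted versus DMSO negative control.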

Test [20] is described as follows: ATG_GRE_CIS: Attagene CIS-FACTORIAL HepG2 Assay for human Glucocorticoid Response Elements (GRE) (AID 2282947). The settings on record: HepG2 GRE cis-reporter, Attagene multiplex mRNA; actives raise or lower the signal. Summed up:
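Cells (HepG2) bearing transfected cis-promoter reporter transcription units were treated with chemical for 24 hours. Reporter mRNA was measured via RT-PCR with capillary electrophoresis, and activity was fitted in both directions relative to DMSO.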

Chain of Bile acid receptor (Homo sapiens) (Q96RI1 whole entry, looked up): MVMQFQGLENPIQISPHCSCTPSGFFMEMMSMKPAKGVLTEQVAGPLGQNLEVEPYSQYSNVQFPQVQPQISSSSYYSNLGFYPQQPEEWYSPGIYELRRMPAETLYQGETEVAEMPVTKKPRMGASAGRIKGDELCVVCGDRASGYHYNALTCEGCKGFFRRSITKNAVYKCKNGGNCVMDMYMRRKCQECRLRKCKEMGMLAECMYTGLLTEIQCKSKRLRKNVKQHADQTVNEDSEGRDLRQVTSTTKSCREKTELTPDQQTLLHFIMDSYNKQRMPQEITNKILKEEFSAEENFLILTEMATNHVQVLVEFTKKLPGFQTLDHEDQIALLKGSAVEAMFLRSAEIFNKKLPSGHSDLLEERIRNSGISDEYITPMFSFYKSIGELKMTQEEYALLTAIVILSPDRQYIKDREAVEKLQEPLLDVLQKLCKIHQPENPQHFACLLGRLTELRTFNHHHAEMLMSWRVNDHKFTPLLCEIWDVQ
Chain of Hypoxia-inducible factor 1-alpha (Homo sapiens) (Q16665 whole entry, looked up): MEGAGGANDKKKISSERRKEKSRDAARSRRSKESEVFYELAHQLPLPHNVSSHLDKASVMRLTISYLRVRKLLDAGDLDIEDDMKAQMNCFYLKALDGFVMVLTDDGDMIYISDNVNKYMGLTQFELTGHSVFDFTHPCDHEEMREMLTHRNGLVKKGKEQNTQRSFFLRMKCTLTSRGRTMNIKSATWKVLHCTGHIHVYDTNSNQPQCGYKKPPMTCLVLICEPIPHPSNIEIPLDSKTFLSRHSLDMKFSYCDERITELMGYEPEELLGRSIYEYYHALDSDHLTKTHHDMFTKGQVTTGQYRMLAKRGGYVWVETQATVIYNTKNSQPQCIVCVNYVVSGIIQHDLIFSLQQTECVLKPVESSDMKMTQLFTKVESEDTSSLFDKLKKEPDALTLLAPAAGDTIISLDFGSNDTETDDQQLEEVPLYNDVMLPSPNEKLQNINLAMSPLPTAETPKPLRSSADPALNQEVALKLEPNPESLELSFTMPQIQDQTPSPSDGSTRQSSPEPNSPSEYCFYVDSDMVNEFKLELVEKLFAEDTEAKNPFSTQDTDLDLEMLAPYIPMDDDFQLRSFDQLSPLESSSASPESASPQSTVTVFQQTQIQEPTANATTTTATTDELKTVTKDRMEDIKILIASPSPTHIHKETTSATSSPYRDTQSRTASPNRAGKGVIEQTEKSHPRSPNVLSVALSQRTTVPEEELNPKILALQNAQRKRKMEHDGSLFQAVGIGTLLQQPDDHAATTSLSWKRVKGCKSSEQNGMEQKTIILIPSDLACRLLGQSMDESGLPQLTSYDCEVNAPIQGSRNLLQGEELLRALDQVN
Chain of Hepatocyte nuclear factor 3-beta (Homo sapiens) (Q9Y261 whole entry, looked up): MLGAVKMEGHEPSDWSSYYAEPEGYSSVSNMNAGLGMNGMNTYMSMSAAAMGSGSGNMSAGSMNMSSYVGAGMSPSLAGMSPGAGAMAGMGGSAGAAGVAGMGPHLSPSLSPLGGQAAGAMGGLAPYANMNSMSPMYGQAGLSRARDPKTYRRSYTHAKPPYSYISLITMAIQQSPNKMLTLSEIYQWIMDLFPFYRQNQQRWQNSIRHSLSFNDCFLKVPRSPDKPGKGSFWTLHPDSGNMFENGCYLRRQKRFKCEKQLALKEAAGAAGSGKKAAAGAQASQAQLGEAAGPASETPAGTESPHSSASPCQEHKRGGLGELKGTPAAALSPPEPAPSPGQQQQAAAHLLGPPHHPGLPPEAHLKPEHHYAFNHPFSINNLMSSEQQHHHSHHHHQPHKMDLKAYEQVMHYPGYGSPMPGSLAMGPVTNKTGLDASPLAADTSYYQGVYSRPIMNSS
Chain of Heat shock factor protein 1 (Homo sapiens) (Q00613 whole entry, looked up, the tested form may be a part): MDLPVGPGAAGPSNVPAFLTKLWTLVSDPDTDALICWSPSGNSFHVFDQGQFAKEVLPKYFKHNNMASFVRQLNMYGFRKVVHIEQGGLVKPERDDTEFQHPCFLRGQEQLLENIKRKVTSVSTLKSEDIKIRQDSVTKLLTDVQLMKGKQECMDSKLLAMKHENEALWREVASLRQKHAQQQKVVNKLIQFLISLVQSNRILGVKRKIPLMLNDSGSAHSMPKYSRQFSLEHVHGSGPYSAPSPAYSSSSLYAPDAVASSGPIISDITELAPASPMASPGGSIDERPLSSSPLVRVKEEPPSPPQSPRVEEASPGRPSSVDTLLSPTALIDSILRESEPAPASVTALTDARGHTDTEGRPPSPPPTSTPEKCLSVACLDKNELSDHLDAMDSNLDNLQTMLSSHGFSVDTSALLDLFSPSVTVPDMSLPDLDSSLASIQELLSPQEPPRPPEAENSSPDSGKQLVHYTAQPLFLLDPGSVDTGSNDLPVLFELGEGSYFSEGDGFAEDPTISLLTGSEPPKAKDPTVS
Chain of Hepatocyte nuclear factor 6 (Homo sapiens) (Q9UBC0 whole entry, looked up): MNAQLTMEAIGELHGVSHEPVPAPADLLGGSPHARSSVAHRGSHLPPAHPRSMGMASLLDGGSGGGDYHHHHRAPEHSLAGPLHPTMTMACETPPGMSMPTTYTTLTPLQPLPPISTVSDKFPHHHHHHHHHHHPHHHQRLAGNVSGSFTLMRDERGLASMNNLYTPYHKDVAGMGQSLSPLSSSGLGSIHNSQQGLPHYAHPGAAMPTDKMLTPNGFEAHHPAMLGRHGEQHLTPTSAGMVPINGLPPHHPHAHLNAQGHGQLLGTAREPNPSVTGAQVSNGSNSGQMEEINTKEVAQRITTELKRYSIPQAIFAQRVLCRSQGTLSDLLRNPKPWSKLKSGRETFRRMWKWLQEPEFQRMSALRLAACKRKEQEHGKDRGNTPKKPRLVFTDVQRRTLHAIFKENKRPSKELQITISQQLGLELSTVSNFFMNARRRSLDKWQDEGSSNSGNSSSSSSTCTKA

In the case of `Cc1cccc(N)c1`, the result in [1], in [2], in test [3], in test [4], in test [5] and in test [6] was inactive. Besides, the compound was called inactive in [7], in test [8], in test [9], in test [10], in test [11] and in test [12]. In addition, the result in test [13], in [14], in [15], in test [16], in test [17] and in test [18] was inactive.

As for `O=S(=O)(c1ccc(O)cc1)c1ccc(O)cc1`, the result in test [1], in test [2], in test [3], in [4], in test [5] and in test [7] was inactive. Also, the compound was called inactive in [8], in test [9], in test [10], in [11], in test [19] and in [20]. Moreover, the result in test [12], in test [14], in test [15], in test [16] and in [18] was inactive. Also, the half-maximal activity concentration (AC50) in [6] is 1.7 µM (active).

As to `NNC(N)=S`, the outcome in [1], in test [2], in test [3], in test [4], in test [5] and in [6] was inactive. For the same compound, the compound was classed as inactive in [7], in test [8], in [9], in [10], in test [11] and in test [19]. Further, the compound was called inactive in test [20], in test [12], in test [14], in [15], in test [16] and in test [17]. The result in [18] was inactive.

As to `COCCOCCO`, the outcome in test [1], in test [2], in test [3], in test [4], in test [5] and in [6] was inactive. Further, the compound was classed as inactive in test [7], in [8], in [9], in [10], in test [11] and in test [12]. Moreover, the compound was called inactive in test [14], in test [15], in test [16], in test [17] and in test [18].

In the case of `C=CC(=O)OCC(CC)(COC(=O)C=C)COC(=O)C=C`, the AC50 in test [1] is 100 µM (active); in test [2] it was 22 µM (active); in [4], 26.6 µM (active); in test [19], 8.23 µM (active); in [12], 42.4 µM (active); in test [18], 9.05 µM (active). Further, the call in [3], in test [5], in test [6], in test [7], in test [8] and in test [9] was inactive. Moreover, the call in test [10], in test [11], in [20], in test [14], in [15] and in test [16] was inactive. For the same compound, in test [17], the compound was called inactive.

Take `ClC(Cl)c1ccccc1`: the call in test [1], in test [2], in [3], in test [4], in test [5] and in test [6] was inactive. In addition, the outcome in [7], in test [8], in [9], in test [10], in [11] and in test [20] was inactive. Besides, the compound was called inactive in test [12], in [13], in test [14], in [15], in [16] and in test [17]. In test [18], the compound was classed as inactive.

Consider `CCCCN(CCCC)SN(C)C(=O)Oc1cccc2c1OC(C)(C)C2`, for which the outcome in test [1], in [2], in test [3], in test [4], in test [5] and in [7] was inactive. The call in test [8], in test [9], in test [10], in [11], in test [20] and in test [12] was inactive. Besides, the call in test [13], in [14], in [15], in test [16] and in test [18] was inactive. Also, in test [6], the AC50 was 14.7 µM (active).

By AC50 is commonly meant the concentration at which the activity in the assay is half-maximal.
